# Assay results: PubChem BioAssay AID493168 (National Center for Advancing Translational Sciences (NCATS), 2011)
# Records with an inconclusive call do not appear. Entries that show only a call come without a potency. The source made the active and inactive calls. Calls come from the whole dose curve; as a rule, active = well fitted inhibition curve with a large enough effect; inconclusive = small, poorly fitted or top-dose-only effect, or effect the other way; inactive = flat fitted curve, though single readings scatter.
# Biological target: Ubiquitin carboxyl-terminal hydrolase 2 (Homo sapiens) (UniProt O75604)
# Sequence (O75604 whole entry, looked up): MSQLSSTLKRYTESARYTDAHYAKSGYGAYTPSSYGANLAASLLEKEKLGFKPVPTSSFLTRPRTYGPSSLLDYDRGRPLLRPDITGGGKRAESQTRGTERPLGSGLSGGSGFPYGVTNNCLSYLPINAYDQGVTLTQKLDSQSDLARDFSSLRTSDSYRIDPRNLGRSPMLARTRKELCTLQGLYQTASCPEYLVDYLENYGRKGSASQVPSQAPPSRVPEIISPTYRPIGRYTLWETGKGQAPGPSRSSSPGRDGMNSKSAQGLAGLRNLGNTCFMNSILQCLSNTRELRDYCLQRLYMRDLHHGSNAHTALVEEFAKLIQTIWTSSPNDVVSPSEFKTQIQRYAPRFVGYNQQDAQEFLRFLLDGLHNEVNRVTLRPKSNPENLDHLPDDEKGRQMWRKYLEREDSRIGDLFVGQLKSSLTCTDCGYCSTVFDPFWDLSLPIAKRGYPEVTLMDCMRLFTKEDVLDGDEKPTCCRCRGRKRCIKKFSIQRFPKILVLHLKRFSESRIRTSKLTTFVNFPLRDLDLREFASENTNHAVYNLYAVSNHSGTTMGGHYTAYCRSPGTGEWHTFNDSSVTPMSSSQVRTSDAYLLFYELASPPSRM
# Assay: Confirmation Assay for Inhibitors of Ubiquitin-specific Protease USP2a Using CHOP2 as the Reporter; note: nearly all actives have a fitted effect of over 55% in size
# Conditions: USP2 core, Ub-CHOP2 coupled reporter fluorescence; series mostly up to 38.3 µM
# Outline: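 USP2 core (10 nM final) was preincubated with compound for 30 min at RT in Tris-HCl pH 8.0, CaCl2, beta-mercaptoethanol, CHAPS. Ub-CHOP2 and reporter substrate (25 nM final each) were added, and fluorescence (Ex 485/Em 531 nm) was read after 60 min.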
# Potency is the fitted concentration of half-maximal effect.
row,Structure (SMILES),Potency
1,Cc1ccc(-c2nc(N/N=C/c3ccncc3)c3ccccc3n2)cc1,inactive
2,COc1ccc(-c2nnn(CC(=O)N3CCOCC3)n2)cc1,inactive
3,O=C(Nc1cnn(Cc2ccccc2)c1)c1nc2ncccn2n1,inactive
4,COC(=O)C1CCN(C(=O)c2cc(-c3ccco3)nc3ccccc23)CC1,13.1 µM (active)
5,O=C(CCCN1C(=O)c2ccccc2C1=O)NC1=NCCS1,inactive
6,CCOc1ccc2[nH]c(=O)c(CN(Cc3cccs3)Cc3nnnn3C(C)(C)CC)cc2c1,inactive
7,Cc1ccc(C)n1-c1cc(S(=O)(=O)N2CCOCC2)ccc1N1CCCC1,inactive
8,O=C(c1ccccc1N(Cc1ccccc1)S(=O)(=O)c1ccccc1)N1CCOCC1,inactive
9,COc1cccc(NC(=O)CSc2nncn2-c2ccccn2)c1,inactive
10,CN(C)c1cccc(C(=O)NNC(=O)C23CC4CC(CC(C4)C2)C3)c1,inactive
11,N#CC(c1ccccc1)c1ccc(C(=O)c2ccc(F)cc2)cc1 (stereo not given),inactive
12,Cc1ccc(C(=O)NCCNS(=O)(=O)c2ccccc2)cc1,inactive
13,COc1ccccc1NC(=O)N1CCN(c2ccccn2)CC1,inactive
14,Cc1cc(C)c(NC(=O)C[N+](C)(C)CC(O)COc2cccc3ccccc23)c(C)c1 (stereo not given),inactive
15,CC1CCCC(N2CCN(C(=O)c3cccc(F)c3)CC2)C1 (stereo not given),inactive
16,COc1cccc(/C=N/n2c(SC)nnc2-c2ccccc2)c1O,inactive
17,CC(C)C(=O)N=c1sc2cc(F)cc(F)c2n1C,inactive
18,Cc1ccc(C(=O)N/C(=C/c2cccs2)C(=O)NCc2ccco2)cc1,inactive
19,COc1ccc(CN(Cc2cc3cc(C)ccc3[nH]c2=O)C(=O)N(C)C)cc1,inactive
20,COc1cc(C(O)P(=O)(OC(C)C)c2ccc(N(C)C)cc2)cc(OC)c1OC (stereo not given),inactive

row,Structure (SMILES),Potency
1,Cc1ccc(C2=[N+]([O-])C(C)N(O)C2(C)C)o1 (stereo not given),inactive
2,Cc1[nH]c2ccccc2c1C(c1ccccn1)c1c(C)[nH]c2ccccc12,inactive
3,CCC(CO)Oc1cc(NCc2cccc(C)c2)c2ncn(C(C)C)c2c1 (stereo not given),inactive
4,O=C(Cc1cc(=O)[nH]c(=O)[nH]1)NCC1CCCO1 (stereo not given),inactive
5,CN(CC(=O)Nc1cccc2ccccc12)C(=O)c1ccc(NC(=O)CC#N)cc1,inactive
6,COc1ccc(/C=C\C(=O)O[C@@H]2C(O)C(O[C@@H]3OC(C)[C@H](O[C@@H]4OCC(O[C@H]5O[C@H](CO)[C@@H](O)C(O)C5O)C(O)C4O)C(O)C3O)[C@H](OC(=O)[C@]34CCC(C)(C)C[C@@H]3C3=CCC5[C@@]6(C)CC(O)C(O[C@@H]7OC(CO)C(O)[C@H](O)[C@H]7O)[C@@](C)(C(=O)O)C6CC[C@@]5(C)[C@]3(CO)CC4)O[C@H]2C)cc1 (stereo not given in full),inactive
7,O=C(NC1CCCCC1)C(c1ccco1)N(C(=O)c1csnn1)c1cccc(F)c1 (stereo not given),inactive
8,O=C(CCNc1cccc(Cl)c1)c1ccco1,inactive
9,Cc1c2c(=O)n(-c3nc4ccccc4s3)nc-2cc(O)n1Cc1ccccc1,inactive
10,Cc1ccc(C(=O)N(C)CC(=O)Nc2cccc(C)c2C)o1,inactive
11,Cc1ccc(C(=O)N/C(=C/c2ccco2)C(=O)Nc2cccc(C(=O)O)c2)cc1,inactive
12,O=C1NCC(CN(c2ccccc2)c2ccccc2)O1 (stereo not given),inactive
13,CN(C)CCOCCP(=O)(c1ccccc1)c1ccccc1,inactive
14,Cc1ccc2c(c1)c1c3n2CCN(C(=O)Cn2c(-c4ccccc4)noc2=O)C3CCC1 (stereo not given),inactive
15,CSc1cccc(NC(=O)c2ccccc2N(C)S(C)(=O)=O)c1,inactive
16,CN(C)S(=O)(=O)c1cccc(NC(=S)NNC(=O)c2cc3ccccc3cc2O)c1,inactive
17,CCN(CC(=O)Nc1ccc(NC(C)=O)cc1)C(=O)c1ccc(N2CCC(C)CC2)c([N+](=O)[O-])c1,inactive
18,COc1ccc(S(=O)(=O)N2CCCCC2)cc1NC(=O)Cc1c[nH]c2ccccc12,inactive
19,Cc1cccc2c1N(CCCOc1ccc(C(C)(C)C)cc1)C(=O)C2=O,inactive
20,COc1ccc(NC(=O)CSc2nc3sc(C)cc3c(=O)n2C)c(OC)c1,inactive
